Experimental findings from ChEMBL document CHEMBL1961873, “Compounds: GSK PKIS; Assays: Nanosyn kinase panel” (2012) are described below.

Chain of Serine/threonine-protein kinase PLK1 (Homo sapiens) (P53350 whole entry): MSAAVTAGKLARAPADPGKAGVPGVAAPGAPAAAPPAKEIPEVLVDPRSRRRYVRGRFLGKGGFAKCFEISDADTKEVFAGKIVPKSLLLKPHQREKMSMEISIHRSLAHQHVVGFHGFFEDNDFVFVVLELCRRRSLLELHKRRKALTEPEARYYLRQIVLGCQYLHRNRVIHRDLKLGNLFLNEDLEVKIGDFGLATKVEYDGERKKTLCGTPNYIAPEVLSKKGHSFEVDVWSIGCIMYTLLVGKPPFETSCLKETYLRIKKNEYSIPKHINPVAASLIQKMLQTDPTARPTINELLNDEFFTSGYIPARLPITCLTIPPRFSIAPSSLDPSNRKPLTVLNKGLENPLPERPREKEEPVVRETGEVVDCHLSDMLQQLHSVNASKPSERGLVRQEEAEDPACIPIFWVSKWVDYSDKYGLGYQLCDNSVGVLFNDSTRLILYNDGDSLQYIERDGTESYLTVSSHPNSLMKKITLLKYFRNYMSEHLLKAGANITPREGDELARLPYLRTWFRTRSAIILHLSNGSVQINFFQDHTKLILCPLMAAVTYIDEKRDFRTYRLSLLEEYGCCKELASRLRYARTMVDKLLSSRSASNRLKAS

One test has as its target T1, Serine/threonine-protein kinase Nek9 (Homo sapiens) (UniProt Q8TD19).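 Also: each value is a mean percent inhibition of NEK9.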
T1 sequence (whole entry): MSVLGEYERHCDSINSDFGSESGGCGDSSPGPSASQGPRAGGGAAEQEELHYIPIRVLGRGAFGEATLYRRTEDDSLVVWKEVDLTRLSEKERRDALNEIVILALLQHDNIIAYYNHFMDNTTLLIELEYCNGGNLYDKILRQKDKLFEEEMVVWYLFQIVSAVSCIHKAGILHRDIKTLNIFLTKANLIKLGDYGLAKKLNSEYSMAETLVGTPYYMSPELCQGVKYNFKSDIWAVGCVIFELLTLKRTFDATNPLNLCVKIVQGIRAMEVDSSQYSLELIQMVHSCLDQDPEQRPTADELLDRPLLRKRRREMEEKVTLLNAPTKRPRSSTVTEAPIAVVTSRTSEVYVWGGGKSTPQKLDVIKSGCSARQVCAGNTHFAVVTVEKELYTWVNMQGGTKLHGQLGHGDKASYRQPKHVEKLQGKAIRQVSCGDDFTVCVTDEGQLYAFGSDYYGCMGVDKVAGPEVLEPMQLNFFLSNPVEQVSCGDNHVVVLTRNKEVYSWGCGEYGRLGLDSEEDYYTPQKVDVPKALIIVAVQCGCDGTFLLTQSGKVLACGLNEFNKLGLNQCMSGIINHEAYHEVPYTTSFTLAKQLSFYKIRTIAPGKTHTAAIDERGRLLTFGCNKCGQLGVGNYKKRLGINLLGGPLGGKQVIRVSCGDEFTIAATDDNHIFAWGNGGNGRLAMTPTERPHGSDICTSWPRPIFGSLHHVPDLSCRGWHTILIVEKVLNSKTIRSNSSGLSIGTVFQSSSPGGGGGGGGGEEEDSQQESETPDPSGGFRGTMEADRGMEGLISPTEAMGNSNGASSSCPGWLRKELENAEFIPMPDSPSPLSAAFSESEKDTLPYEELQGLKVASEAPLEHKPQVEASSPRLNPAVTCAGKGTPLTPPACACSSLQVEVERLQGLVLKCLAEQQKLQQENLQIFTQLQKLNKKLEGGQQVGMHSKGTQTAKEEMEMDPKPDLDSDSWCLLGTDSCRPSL
Conditions: at 1 µM.
As to `CN1CCN(CCCNc2nc3ccc(Oc4ccc(NC(=O)Nc5cc(C(F)(F)F)ccc5F)cc4)cc3[nH]2)CC1`, the inhibition is -1.83%.
In the case of `Fc1ccc(-c2c(-c3ccncc3)nc3n2CCS3)cc1`, the inhibition worked out at 4.81%.
As for `NCc1ccc(-n2c(-c3nonc3N)nc3cnccc32)cc1`, the inhibition was found to be 6.1%.
With `CCS(=O)(=O)c1ccc(OC)c(Nc2ncc(-c3ccccc3Cl)o2)c1`, the inhibition was 6.89%.
On to `Fc1ccc(-c2ncn(C3CCNCC3)c2-c2ccnc(Oc3ccc(F)c(F)c3)n2)cc1`, for which the inhibition stood at 6.01%.
For the molecule `Fc1ccc(-c2ncn(C3CCNCC3)c2-c2ccnc(Oc3ccc(Oc4ccccc4)cc3)n2)cc1`, the inhibition amounted to 4.8%.
Regarding `C[C@@H](Oc1cc(-n2cnc3ccc(OC4CCN(C)CC4)cc32)sc1C(N)=O)c1ccccc1Cl`, the inhibition turned out to be 97.2%.
Take `c1ccc(Oc2ccc(Nc3ncc(-c4ccccc4)o3)cc2)cc1`: the inhibition was found to be 2.53%.
As for `COc1cccc(-n2cnc3c(N/N=C/c4ccncc4)ncnc32)c1`, the inhibition is 5.21%.
Take `C[C@@H](Oc1cc(-n2cnc3ccc(OCC4CCN(C)CC4)cc32)sc1C(N)=O)c1ccccc1Cl`: the inhibition was 89.7%.
As to `CCN(CC)Cc1ccc(Nc2nccc(-c3cnn4ncccc34)n2)cc1`, the inhibition is 13.7%.
In the case of `Cc1nnc(-c2ccc(C)c(-c3ccc(C(=O)NCc4ccc(Cl)cc4)cc3)c2)o1`, the inhibition worked out at 11.6%.
For the molecule `O=C(Nc1n[nH]c2cc(-c3ccccc3)ccc12)C1CC1`, the inhibition amounted to 5.87%.
With `COc1cc(Nc2ncc3c(C)nc(-c4cccc(Oc5ccccc5)c4)n3n2)cc(OC)c1OC`, the inhibition came out at 81.4%.
For `Clc1ccc(CNc2nccc(-c3cnn4ncccc34)n2)cc1`, the inhibition was -2.99%.
For `CN(C)c1ccc2c(c1)/C(=C/Nc1ccc(S(N)(=O)=O)cc1)C(=O)N2`, the inhibition turned out to be 4.93%.
For `CNC(=O)c1cncc(/C=C/c2c(C)cccc2C)c1`, the inhibition was determined as 2.51%.
On the same count and under the same terms, in the case of `COc1cc(Nc2ncc3c(C)nc(-c4cccc(C(F)(F)F)c4)n3n2)cc(OC)c1OC` it was 86.1%.

The next test concerns the target Serine/threonine-protein kinase PLK1 (Homo sapiens) (UniProt P53350). The note with it: at 0.1 µM.
For `COc1cc(C)c(N(C)C(=O)CN(C)C)cc1Nc1nc(Nc2cccc(F)c2C(N)=O)c2cc[nH]c2n1`, the inhibition worked out at 2.25%.
On to `CN(C)CCCNc1nccc(-c2c(-c3ccc(F)cc3)nn3cc(C(F)(F)F)ccc23)n1`, for which the inhibition stood at 2.56%.
Regarding `COc1cccc(/C=N/Nc2ncnc3c2cnn3-c2cccc(OC)c2)c1`, the inhibition came to 5.9%.
For the molecule `CCC(=O)Nc1ccc(C)c(-c2ccc(C(=O)NCC3CC3)cc2)c1`, the inhibition was determined as 5.02%.
`CCS(=O)(=O)c1ccc(OC)c(Nc2ncc(-c3cccc(-c4ccccc4F)c3)o2)c1`: the inhibition stood at 20.4%.
As to `C#Cc1cccc(Nc2ncnc3ccc(OCCCCNCCS(C)(=O)=O)cc23)c1`, the inhibition amounted to 2.94%.
Still for that read-out and setting: in the case of `CS(=O)(=O)CCNCc1ccc(-c2ccc3ncnc(Nc4ccc(OCc5ccccc5)c(Br)c4)c3c2)o1` it was 3.69%.
In the case of `NS(=O)(=O)c1ccc(N/N=C2\C(=O)Nc3ccc(-c4cnco4)cc32)cc1`, the inhibition was 3.71%.
As to `Cc1ccc(C(=O)NC2CCC2)cc1-c1ccc(C(=O)NCC2CC2)cc1`, the inhibition stood at 4.95%.
As for `COc1ccc2cc(-c3c(-c4ccncc4)nc(-c4ccc([S+](C)[O-])cc4C)n3C)ccc2c1` (stereo unspecified), the inhibition is -0.27%.
Turning to `COc1cc(N2CCN(C(C)C)CC2)ccc1Nc1nc(Nc2ccc(F)cc2C(=O)NC[C@@H](O)CO)c2cc[nH]c2n1`, the inhibition was 9.77%.
As to `Fc1ccc(-c2nc3n(c2-c2ccncc2)CCS3)cc1`, the inhibition was 3.85%.
On to `CN1CCN(CCCNc2nc3ccc(Oc4ccc(NC(=O)Nc5cc(C(F)(F)F)ccc5F)cc4)cc3[nH]2)CC1`, for which the inhibition stood at 1.78%.
For `Fc1ccc(-c2c(-c3ccncc3)nc3n2CCS3)cc1`, the inhibition is 2.99%.
As to `NCc1ccc(-n2c(-c3nonc3N)nc3cnccc32)cc1`, the inhibition is 3.75%.
With `CCS(=O)(=O)c1ccc(OC)c(Nc2ncc(-c3ccccc3Cl)o2)c1`, the inhibition came to 0.86%.
As to `Fc1ccc(-c2ncn(C3CCNCC3)c2-c2ccnc(Oc3ccc(F)c(F)c3)n2)cc1`, the inhibition amounted to 3.45%.
With `Fc1ccc(-c2ncn(C3CCNCC3)c2-c2ccnc(Oc3ccc(Oc4ccccc4)cc3)n2)cc1`, the inhibition worked out at 4.45%.
`c1ccc(-c2n[nH]cc2-c2ccnc(-c3ccc(OCCN4CCOCC4)cc3)c2)nc1`: the inhibition is -1.38%.
Take `c1ccc(Oc2ccc(Nc3ncc(-c4ccccc4)o3)cc2)cc1`: the inhibition turned out to be 1.36%.
In the case of `COc1cccc(-n2cnc3c(N/N=C/c4ccncc4)ncnc32)c1`, the inhibition was -1.9%.
As to `CCN(CC)Cc1ccc(Nc2nccc(-c3cnn4ncccc34)n2)cc1`, the inhibition is 5.43%.
In the case of `Cc1nnc(-c2ccc(C)c(-c3ccc(C(=O)NCc4ccc(Cl)cc4)cc3)c2)o1`, the inhibition is 3.2%.
Regarding `O=C(Nc1n[nH]c2cc(-c3ccccc3)ccc12)C1CC1`, the inhibition stood at 5.16%.
For the molecule `Clc1ccc(CNc2nccc(-c3cnn4ncccc34)n2)cc1`, the inhibition was determined as 2.4%.
With `CN(C)c1ccc2c(c1)/C(=C/Nc1ccc(S(N)(=O)=O)cc1)C(=O)N2`, the inhibition stood at 2.05%.
As for `CNC(=O)c1cncc(/C=C/c2c(C)cccc2C)c1`, the inhibition worked out at 1.18%.

The target is the same in another test. The note with it: at 1 µM.
In the case of `COc1cc(C)c(N(C)C(=O)CN(C)C)cc1Nc1nc(Nc2cccc(F)c2C(N)=O)c2cc[nH]c2n1`, the inhibition stood at 2.83%.
Turning to `CN(C)CCCNc1nccc(-c2c(-c3ccc(F)cc3)nn3cc(C(F)(F)F)ccc23)n1`, the inhibition came out at 2.23%.
Consider `COc1cccc(/C=N/Nc2ncnc3c2cnn3-c2cccc(OC)c2)c1`, for which the inhibition was found to be 5.49%.
Take `CCC(=O)Nc1ccc(C)c(-c2ccc(C(=O)NCC3CC3)cc2)c1`: the inhibition was 4.61%.
Consider `C#Cc1cccc(Nc2ncnc3ccc(OCCCCNCCS(C)(=O)=O)cc23)c1`, for which the inhibition came to 2.68%.
For `CS(=O)(=O)CCNCc1ccc(-c2ccc3ncnc(Nc4ccc(OCc5ccccc5)c(Br)c4)c3c2)o1`, the inhibition is 3.81%.
Consider `NS(=O)(=O)c1ccc(N/N=C2\C(=O)Nc3ccc(-c4cnco4)cc32)cc1`, for which the inhibition was 3.38%.
For `Cc1ccc(C(=O)NC2CCC2)cc1-c1ccc(C(=O)NCC2CC2)cc1`, the inhibition came to 2.15%.
For the molecule `COc1ccc2cc(-c3c(-c4ccncc4)nc(-c4ccc([S+](C)[O-])cc4C)n3C)ccc2c1` (stereo unspecified), the inhibition is -0.2%.
For the molecule `COc1cc(N2CCN(C(C)C)CC2)ccc1Nc1nc(Nc2ccc(F)cc2C(=O)NC[C@@H](O)CO)c2cc[nH]c2n1`, the inhibition was determined as 38%.
For `Fc1ccc(-c2nc3n(c2-c2ccncc2)CCS3)cc1`, the inhibition was 4.09%.
Still for that read-out and setting: in the case of `CN1CCN(CCCNc2nc3ccc(Oc4ccc(NC(=O)Nc5cc(C(F)(F)F)ccc5F)cc4)cc3[nH]2)CC1` it was 0.98%.
Regarding `Fc1ccc(-c2c(-c3ccncc3)nc3n2CCS3)cc1`, the inhibition was determined as 2.94%.
Turning to `NCc1ccc(-n2c(-c3nonc3N)nc3cnccc32)cc1`, the inhibition stood at 3.27%.
On the same count and under the same terms, in the case of `CCS(=O)(=O)c1ccc(OC)c(Nc2ncc(-c3ccccc3Cl)o2)c1` it was 3.51%; in that of `Fc1ccc(-c2ncn(C3CCNCC3)c2-c2ccnc(Oc3ccc(F)c(F)c3)n2)cc1`, 2.6%.
For `Fc1ccc(-c2ncn(C3CCNCC3)c2-c2ccnc(Oc3ccc(Oc4ccccc4)cc3)n2)cc1`, the inhibition turned out to be 6.8%.
On to `c1ccc(-c2n[nH]cc2-c2ccnc(-c3ccc(OCCN4CCOCC4)cc3)c2)nc1`, for which the inhibition is -1.28%.
Consider `c1ccc(Oc2ccc(Nc3ncc(-c4ccccc4)o3)cc2)cc1`, for which the inhibition came out at 1.6%.
On to `COc1cccc(-n2cnc3c(N/N=C/c4ccncc4)ncnc32)c1`, for which the inhibition was -0.54%.
In the case of `CCN(CC)Cc1ccc(Nc2nccc(-c3cnn4ncccc34)n2)cc1`, the inhibition was determined as 8.15%.
Regarding `Cc1nnc(-c2ccc(C)c(-c3ccc(C(=O)NCc4ccc(Cl)cc4)cc3)c2)o1`, the inhibition came out at 4.52%.
With `O=C(Nc1n[nH]c2cc(-c3ccccc3)ccc12)C1CC1`, the inhibition was found to be 2.83%.
With `Clc1ccc(CNc2nccc(-c3cnn4ncccc34)n2)cc1`, the inhibition came to 2.85%.
On to `CN(C)c1ccc2c(c1)/C(=C/Nc1ccc(S(N)(=O)=O)cc1)C(=O)N2`, for which the inhibition was 2.41%.
The same measure, in the same setting: in the case of `CNC(=O)c1cncc(/C=C/c2c(C)cccc2C)c1` it was 0.2%.
